From PubChem BioAssay AID1159569 (Broad Institute, 2015)
Measured potencies and affinities stand elsewhere. Records with an inconclusive call do not appear. Unmarked numbers belong to inactive results. The rule behind the calls is not given here.

Assay: HepG2 cell cytotoxicity, dose response, cytotoxicity control, plate reader, dry powder samples (AID 1159569)
Details: HepG2 cytotoxicity counterscreen; series mostly up to 50 µM; activity change, negative = cytotoxicity: at the top concentration

| Compound | activity change, negative = cytotoxicity [%] |
| --- | --- |
| C[C@@H]1CN([C@@H](C)CO)C(=O)c2cccc(NC(=O)Nc3ccc4c(c3)OCO4)c2O[C@@H]1CN(C)C(=O)Nc1ccc2c(c1)OCO2 | -9.01 |
| C[C@@H]1CN([C@@H](C)CO)C(=O)c2cccc(NC(=O)c3nc4ccccc4s3)c2O[C@H]1CN(C)C(=O)NC1CCCCC1 | -13.8 |
| CCCC(=O)N1CC2(C1)CN(S(=O)(=O)c1ccc(C)cc1)[C@@H](CO)c1[nH]c3cc(OC)ccc3c12 | -20.5 |
| Cc1nc(N2[C@H](CO)[C@H](c3ccccc3)[C@H]2CNCC2CCCC2)sc1C | -35.8 |
| Cc1ccc(-c2ccccc2[C@H]2[C@@H](C#N)N(C(=O)c3cccc(F)c3)[C@H]2CO)cc1 | -18.3 |
| COc1ccc2c3c(n(C)c2c1)[C@@H](CO)N(C(=O)C1CCC1)CC31CN(C(=O)Nc2cccc(F)c2)C1 | -32.2 |
| O=C(C1CCCC1)N1CC2(C1)[C@@H](c1ccccc1)[C@H](CO)N2Cc1ccc(Cl)cc1 | -21.2 |
| COc1ccc(C#Cc2cnc3c(c2)C(=O)N([C@H](C)CO)C[C@H](C)[C@H](CN(C)S(=O)(=O)c2cccc(F)c2)O3)cc1OC | -12.1 |
| C[C@@H]1CN([C@H](C)CO)C(=O)c2cc(C#CCc3ccccc3)cnc2O[C@H]1CN(C)C(=O)C1CCC1 | -10.4 |
| CCc1csc(N2[C@H](C#N)[C@H](c3ccccc3-c3ccc(F)cc3)[C@H]2CO)n1 | -23.6 |
| CCC(=O)N1CCC2(CC1)CN(S(=O)(=O)c1ccccc1)[C@@H](CO)c1[nH]c3cc(OC)ccc3c12 | -22.3 |
| C[C@H](CO)N1C[C@H](C)[C@@H](CN(C)C(=O)Nc2cccc3ccccc23)Oc2ccc(NC(=O)Cc3cn(C)c4ccccc34)cc2C1=O | -2.74 |
| COc1ccc2c3c([nH]c2c1)[C@H](CO)NCC31CCN(C(=O)Nc2ccc3c(c2)OCO3)CC1 | -12.1 |
| COc1cccc(C#Cc2ccc([C@H]3[C@@H](CO)N(C(=O)c4ccccn4)[C@H]3C#N)cc2)c1 | -1.52 |
| CO[C@@H]1CN(C)C(=O)c2ccc(NC(=O)c3ccc4c(c3)OCO4)cc2OC[C@@H](C)N(Cc2ccc3c(c2)OCO3)C[C@H]1C | -20.4 |
| C[C@@H]1CN([C@@H](C)CO)S(=O)(=O)c2ccc(C#CC3CCCC3)cc2O[C@H]1CN(C)C(=O)Cc1ccncc1 | -34.8 |

| Compound | activity change, negative = cytotoxicity [%] |
| --- | --- |
| C[C@@H]1CN([C@H](C)CO)C(=O)c2cc(/C=C/c3ccccc3)cnc2O[C@H]1CN(C)C(=O)NC1CCCCC1 | -14.9 |
| CC(C)NC(=O)N1[C@@H](CO)[C@@H](c2ccccc2)C12CN(Cc1ccc(F)cc1)C2 | -23.3 |
| COc1ccc(NC(=O)N2CCCCN3[C@H](CO)[C@H](c4ccc(C#Cc5ccccn5)cc4)[C@@H]3C2)cc1 | -9.61 |
| O=C(C1CCCC1)N1CC(=O)N2[C@H](CO)[C@H](c3ccc(-c4cccnc4)cc3)[C@H]2C1 | -11.9 |
| COc1ccc(NC(=O)N2CC3(C2)CN(C(=O)C2CCC2)[C@H](CO)c2c3c3ccc(OC)cc3n2C)cc1 | -15.6 |
| COc1ccc2c3c(n(C)c2c1)[C@@H](CO)N(C(=O)C1CCCC1)CC31CN(C(=O)Nc2cccc(F)c2)C1 | -13.8 |
| C[C@H]1CN([C@@H](C)CO)C(=O)c2c(c3ccccc3n2C)-c2ccccc2CO[C@@H]1CN(C)C(=O)Nc1cccc(C(F)(F)F)c1 | -53.7 |
| O=C(NC[C@@H]1CC[C@H]2[C@H](CN2Cc2cc(-c3ccccc3)on2)O1)c1ccc2c(c1)OCO2 | 8.46 |
| C[C@@H]1CN([C@@H](C)CO)C(=O)c2cccc(NC(=O)c3cnccn3)c2O[C@@H]1CN(C)Cc1ccc(-c2ccccc2)cc1 | -23.5 |
| OC[C@H]1[C@H](c2ccccc2)C2(CN(Cc3ccccc3F)C2)N1Cc1ccccc1F | -54.7 |
| COc1ccccc1S(=O)(=O)N(C)C[C@H]1OCc2ccccc2-c2c(n(C)c3ccccc23)C(=O)N([C@@H](C)CO)C[C@@H]1C | 0.808 |
| COc1ccc(S(=O)(=O)Nc2ccc3c(c2)CC(=O)N([C@@H](C)CO)C[C@H](C)[C@H](CN(C)S(=O)(=O)c2ccc(C)cc2)O3)cc1 | -23.3 |
| COc1ccc(C#Cc2ccc3c(c2)[C@H]2[C@H](CCN2C(=O)C2CCCC2)[C@@H](CO)N3)cc1 | -20.4 |
| O=C(Nc1ccccc1)N1CCCCN2[C@@H](CO)[C@H](c3ccc(C#Cc4cccnc4)cc3)[C@@H]2C1 | -28.9 |
| C[C@H](CO)N1C[C@H](C)[C@@H](CN(C)C(=O)Nc2ccc(-c3ccccc3)cc2)OCc2ccccc2-c2c(n(C)c3ccccc23)C1=O | 7.2 |
